Assay results: PubChem BioAssay (NCATS)
Inconclusive results are not listed. A call without a number means that no potency is given here. A number with no mark means an inactive call. Calls of active or inactive are those of the source. Calls follow the shape of the dose curve; as a rule, active = well fitted cell-killing curve with a large enough effect; inconclusive = small, poorly fitted or top-dose-only effect, or effect the other way; inactive = flat fitted curve, though single readings scatter.

tested on: Hek293T; assay: Primary qHTS to identify gynecologic anti-cancer compounds using libraries of approved drugs and bioactive compounds (AID 1345084); conditions: Gynecologic cancer cell panel viability, ATPlite luminescence, 48 h, control line for the selectivity index; series mostly up to 57.5 µM; also: nearly all actives have a fitted effect of over 55% in size
Procedure, shortened: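 Cell viability after 48 h drug treatment, ATPlite luminescence readout; five doses.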
Potency is read from the fitted curve at half-maximal effect.

Structure (SMILES)	Potency	activity change, negative = cytotoxicity
CC(=O)OC[C@H]1O[C@H](O[C@]2(CO)O[C@H](CO)[C@@H](OC(=O)/C=C/c3ccccc3)[C@@H]2O)[C@H](O)[C@@H](O)[C@@H]1O	inactive	–
C=C(C)C1CC[C@]2(C(=O)O)CC[C@]3(C(=O)O)[C@H](CCC4[C@@]5(C)CC[C@H](O)C(C)(C)C5CC[C@]43C)C12 (some centres not stated)	inactive	–
COc1cc(/C=C/C(=O)O[C@H]2[C@H](O)[C@@H](CO)O[C@@]2(CO)O[C@H]2O[C@H](CO)[C@@H](O)[C@H](O)[C@H]2O)ccc1O	inactive	–
CC1(C(=O)O)CCCC2(C)C3CCC4CC3(CCC12)CC4=O (configuration not stated)	inactive	–
C/C=C/C(O)C1OC(=O)CC1Nc1ccc(C(=O)O)cc1 (configuration not stated)	inactive	–
C=C(CO[C@@H]1O[C@H](CO[C@@H]2OC[C@](O)(CO)[C@H]2O)[C@@H](O)[C@H](O)[C@H]1O)C1Cc2cc(C(C)=O)ccc2O1 (some centres not stated)	inactive	–
COc1ccc([C@@]2(O)c3c(ccc4c3OC(C)(CCC=C(C)C)C=C4)NC(=O)[C@@H]2OC)cc1 (some centres not stated)	inactive	–
C=C1C[C@]23C[C@H]1[C@@H](O)C[C@H]2[C@@]12C=C[C@H](O)[C@@](C)(C(=O)O1)[C@H]2[C@@H]3C(=O)O	inactive	–
C=C1C(=O)O[C@@H]2C[C@H](C)[C@@]3(O)C=C(C(C)=O)[C@]4(CC3C[C@H]12)C(=O)O[C@H]1C[C@@H](C)C(CCC(C)=O)=CC[C@H]14 (some centres not stated)	inactive	–
CCC(C)C(=O)OC1CC(C)C=C2C=CC(C)C(CCC(O)CC(O)CC(=O)O)C21 (configuration not stated)	inactive	–
OC[C@H]1O[C@@H](OCCc2ccccc2)[C@H](O[C@@H]2OC[C@](O)(CO)[C@H]2O)[C@@H](O)[C@@H]1O	inactive	–
CC1=C(C(=O)O)/C(=C\CO[C@@H]2O[C@H](CO)[C@@H](O)[C@H](O)[C@H]2O)C(OC(=O)/C=C\c2ccc(O)cc2)C1 (some centres not stated)	inactive	–
CC1(C)CCCC2(C)C1C(O)C=C(CO)C2(O)CO (configuration not stated)	inactive	–
C/C=C(\C)C(=O)OCC1OC(OC2OC(COC(=O)/C(C)=C/C)C(OC3OC(CO)C(OC(=O)/C(C)=C/C)C(OC(=O)/C(C)=C/C)C3O)C(O)C2O)C(O)C(O)C1OC1OC(CO)C(OC(=O)/C(C)=C/C)C(OC(=O)/C(C)=C/C)C1O (configuration not stated)	–	-1.84% [at 11.6 µM]
COc1c2c(c(C)c3c1C(=O)OC3)O[C@@]1(C)CCC3(C(C)(C)O)OC(=O)CC[C@]3(C)[C@H]1C2 (some centres not stated)	inactive	–
COc1ccc(C[C@H](N)C(=O)N[C@@H]2[C@H](O)[C@H](n3cnc4c(N(C)C)ncnc43)O[C@@H]2CO)cc1	2.24 µM (active)	–
OC1CCC(Nc2ncc3nc(Nc4c(F)cc(F)cc4F)n([C@H]4CCOC4)c3n2)CC1 (some centres not stated)	inactive	–
Cn1cc(-c2ccc3nnc(Sc4ccc5nn(C)cc5c4)n3n2)cn1	inactive	–
COc1cc(N)c(Cl)cc1C(=O)NC[C@@H]1CCN2CCC[C@@H]12	inactive	–
CC1(C)CCCC2(C)C1CC=C1C(=O)OC(O)C12O (configuration not stated)	inactive	–
CCOc1ccc(S(=O)(=O)n2c(C)nc3ccccc32)cc1	inactive	–
CC(C)[C@H]1CC[C@@]2(O)COC(=O)[C@H]2[C@@H]1/C=C(\CO)C(=O)O	inactive	–
CC(O)CO[C@@H]1O[C@H](CO)[C@@H](O)[C@H](O)[C@H]1O (some centres not stated)	inactive	–
CC1(C=O)CC[C@]2(C(=O)O[C@@H]3O[C@H](CO)[C@@H](O)[C@H](O)[C@H]3O)CC[C@]3(C)C(=CCC4[C@@]5(C)C[C@H](O)[C@H](O[C@@H]6OC[C@@H](O)[C@H](O)[C@H]6O)[C@@](C)(CO)C5CC[C@]43C)C2C1 (some centres not stated)	–	-2.72% [at 11.6 µM]
COC1C(CO)OC(n2cnc3c(=O)[nH]cnc32)C1O (configuration not stated)	inactive	–
Cc1csc(NC(=O)c2ccc(COc3cccc(Cl)c3)o2)n1	inactive	–
CC[C@@](C)(Nc1ccnc(-c2c[nH]c3ncccc23)n1)C(=O)NCC(F)(F)F	inactive	–
